Tau ThT inhib: inhibitors of human tau fibril formation, thioflavin T binding. recombinant tau K18 P301L, heparin-induced fibrillization, ThT fluorescence. 270,000 tested, 2.1% active. P10636. Potency, µM (top dose mostly 57.4 µM), inactives show at the highest dose activity, negative = inhibition, hits mostly inhibitors; also: potency is read from the fitted curve at half-maximal effect; nearly all actives have a fitted effect of over 55% in size
Target sequence (P10636 561-689 P618L limits assumed): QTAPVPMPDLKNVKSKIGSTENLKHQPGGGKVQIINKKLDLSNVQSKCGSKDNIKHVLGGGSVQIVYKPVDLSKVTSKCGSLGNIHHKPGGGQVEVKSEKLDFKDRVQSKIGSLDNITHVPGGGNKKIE
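In this qHTS, human K18 P301L tau is incubated with compound and heparin for 6 hr at 37 C, and Thioflavin T fluorescence then reports fibril load.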
Sfp PPTase inh: Sfp phosphopantetheinyl transferase inhibition; Q9F4F7; Biochemical Sfp PPTase activity, qHTS; Potency, µM, for inactives: largest response in the series, negative = inhibition, most hits filed as inhibitors; 310,000 tested, 3.5% active; AID 1490;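 also: the enzyme is Sfp with the accession as filed and its product quenches rhodamine fluorescence; potency is read from the fitted curve at half-maximal effect; 0% = enzyme reaction without inhibitor and -100% = no enzyme wells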
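Fluorescence-quenching assay: 15 nM Sfp-PPTase preincubated 15 min at room temperature with compound, then 5 uM rhodamine-CoA and 12.5 uM BHQ-2-labelled YbbR peptide added. Fluorescence (ex 525/em 598 nm) read at start and after 30 min; difference gives rate.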
Tau fluor counter: counter-screen for tau fibril formation inhibitors | tau K18 P301L (four-repeat tau fragment) Alexa594 fluorescence, heparin fibrillization | Potency, µM (top dose mostly 57.7 µM), for the others: top-dose activity change, negative = decrease | 280,000 tested, 0.93% active | AID 1463; also: potency is read from the fitted curve at half-maximal effect; nearly all actives have a fitted effect of over 55% in size
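Human K18 P301L tau (15 uM unlabeled plus 0.24 uM Alexa 594-labeled, final) in 100 mM sodium acetate pH 7 was mixed with compound and 20 uM heparin and incubated 6 hr at 37 C.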
Tau fibril FP: tau fibrillization inhibition (FP). P10636. K18 P301L tau heparin fibrillization, Alexa594 FP, 6 h. Potency, µM (highest dose often 57.7 µM), without a hit: at the highest dose activity, negative = inhibition, actives largely listed as inhibitors. 280,000 tested, 0.39% active. AID 1468; also: potency is read from the fitted curve at half-maximal effect; nearly all actives have a fitted effect of over 55% in size
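Human tau K18 […] P301L fragment, 15 uM unlabeled plus 0.24 uM Alexa 594-labeled tau (final), with compound and 20 uM heparin in 100 mM sodium acetate pH 7; 6 hr at 37 C, then Alexa 594 FP read.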
FBPA coupling cs: inhibits coupling enzyme system, counter-screen for aldolase hits; 290,000 tested, 0.67% active; AID 2472; coupling enzyme system counterscreen, AmpLite Red fluorescence; activity change, negative = inhibition, % at 58.2 µM, hits read low; in the data active = activity change below about -30%
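Counterscreen lacking aldolase: glyceraldehyde-3-phosphate coupling-enzyme reagent preincubated 10 min at RT with compound (at 57.5 uM final), then substrate/coupling system with AmpLite Red added; fluorescence read at 525/598 nm after 20 min RT.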
G9a inh: G9a (human) methyltransferase inhibition | G9a H3K9 monomethylation, AlphaScreen, 2 h | 350,000 tested, 8.8% active | Q96KQ7 | Potency, µM (titrated, usually from 102 µM), for inactives: at the highest dose activity, negative = inhibition, actives largely listed as inhibitors; also: potency is read from the fitted curve at half-maximal effect; nearly all actives have a fitted effect of over 75% in size
Target sequence (Q96KQ7 913-1193 limits assumed): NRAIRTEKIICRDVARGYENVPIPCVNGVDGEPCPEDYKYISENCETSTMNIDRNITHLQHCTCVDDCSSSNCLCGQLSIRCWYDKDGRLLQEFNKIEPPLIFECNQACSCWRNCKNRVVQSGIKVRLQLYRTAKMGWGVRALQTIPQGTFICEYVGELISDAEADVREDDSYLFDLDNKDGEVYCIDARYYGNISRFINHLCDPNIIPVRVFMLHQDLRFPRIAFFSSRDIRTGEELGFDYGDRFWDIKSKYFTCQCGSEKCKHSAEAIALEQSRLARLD
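Step 1: enzyme (final 20 nM) with compound, 15 min RT. Step 2: substrate peptide 500 nM and SAM 20 uM, 2 h RT. Step 3: anti-H3K9me1 antibody and AlphaScreen beads, 10 min, then plate read.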
Active calls of the source: *; ? = inconclusive; . = no result shown; ! = not confirmed by another sample; [ ] = another dose, or the depositor's remark. A selection: hits, their analogues and other compounds. The true share with any hit is near 11%. Unless noted, calls follow the shape of the dose curve; as a rule, active = well fitted curve in the direction sought with a large enough effect; inconclusive = small, poorly fitted or top-dose-only effect, or another doubt; inactive = no such curve, though single readings can be large; an effect the other way counts as inactive or inconclusive. Unless noted, % is scaled to controls: 0 for no effect and ±100 for the full control effect.

SMILES	Tau ThT inhib	Sfp PPTase inh	Tau fluor counter	Tau fibril FP	FBPA coupling cs	G9a inh
COc1ccc(NC(=S)Nn2cnnc2)c(OC)c1	.	18µM*	.	.	.	5µM*
CCN1CCN(Cc2ccc(NC(=O)c3ccc(C)c(NC(=O)c4ccno4)c3)cc2C(F)(F)F)CC1	-4%	15%	-7%	-7%	-2	-46%[59 µM]
CCc1ccc2nc(N(CCCN(C)C)C(=O)c3ccc(S(=O)(=O)N(C)C4CCCCC4)cc3)sc2c1	.	45µM*	.	.	.	?
CC1(C)c2cc(O)ccc2OC1N1CCOCC1 (centres undefined)	.	7%	.	.	0	8.9µM*
CCn1cc2nc(SCc3cccc(OC)c3)n(Cc3ccc(Cl)cc3)c(=O)c2n1	-12%	.	-19%	0%	.	-41%[59 µM]
Cc1cc(C)cc(N2CCn3c2nc2c3c(=O)n(CCCc3ccccc3)c(=O)n2C)c1	8%	.	5%	-6%	.	-1%[59 µM]
O=C(c1cccnc1)N1CCN(Cc2cccc(Br)c2)CC1	6%	89µM*	6%	13%	7	13µM*
C=CCc1cccc(OC)c1OCCOCCNCCO	3%	-14%	-3%	-2%	1	11µM*
CCOC(=O)c1sc(NC(=O)c2nc(SC)ncc2Cl)c(C(=O)OCC)c1C	9%	.	2%	-4%	.	-22%[59 µM]
CCS(=O)(=O)N1CCN(CC2CC3C=CC2C3)CC1 (centres undefined)	-8%	-16%	-3%	-1%	-1	11µM*
COc1ccc(Cl)cc1NC(=O)CN(C)S(=O)(=O)c1ccc2c(c1)CCCN2C(C)=O	-1%	.	-10%	1%	.	-31%[59 µM]
CC(C)NC(=O)N1CC[C@@]2(CCCN(C(=O)c3cnccn3)C2)C1	.	14%	.	.	0	1%[12.7 µM]
CN1C(=O)C(=O)/C(=C(/O)c2ccc(Br)cc2)C1c1ccc(F)cc1 (centres undefined)	.	20%	.	.	10	71µM*
O=C1CCCCCCC1Sc1ccccc1[N+](=O)[O-] (centres undefined)	32µM*	-30%	-23%	?	0	11µM*
CCOc1ccccc1NC(=O)c1nc(S(=O)(=O)Cc2cccc(C)c2)ncc1Cl	?	-3%	0%	-3%	.	56µM*!
COc1ccc(NC(=O)CN2CCCCC2)c([N+](=O)[O-])c1	-15%	6%	-11%	-1%	5	6%[59 µM]
Cc1ccc(S(=O)(=O)NC(=O)c2ccc(-c3ccc(C)c4ccccc34)o2)cc1	?	-3%	-8%	0%	0	50µM*
COc1cc(CCC(=O)N2CCN(c3cccc(C)c3C)CC2)cc(OC)c1OC	.	6%	.	.	0	9%
O=C(Nc1ccccc1)Nc1ccc(Oc2ncnc3cc(Cl)ccc23)nc1	3%	16%	5%	-14%	-1	13%[59 µM]
Cc1cccc(Cn2nc(C)n3c(cc4cc(C)ccc43)c2=O)c1	4%	.	3%	5%	.	10%[59 µM]
O=C(Nc1nnc(SCc2ccc(F)cc2)s1)c1ccccn1	?	2%	-27%	0%	-4	50µM*
COc1ccccc1NC(=O)C1C2C=CC(O2)C1C(=O)O (centres undefined)	-15%	-28%	-5%	-1%	0	50µM*
CCn1c(-c2ccco2)n[nH]c1=S	-9%	-13%	0%	1%	3	3.5µM*
Cn1cccc1/C=C1\SC(=S)N(NC(=O)c2ccccc2Cl)C1=O	11µM*	2%	-26%	5%	1	-17%[59 µM]
COc1cc(NS(=O)(=O)c2ccc(NC(=O)c3cccc(F)c3)cc2)nc(OC)n1	-11%	.	-20%	-11%	.	-4%[59 µM]
SMILES	Tau ThT inhib	Sfp PPTase inh	Tau fluor counter	Tau fibril FP	FBPA coupling cs	G9a inh
CCOc1ccccc1NC(=O)CNS(=O)(=O)c1ccc2nc(C)sc2c1	-2%	14%	-9%	-1%	0	0%
CC1=NOC(=O)/C1=C/c1ccc(N(C)C)cc1	?	4%	-22%	-6%	0	?
NC1(C(=O)O)CCCC1	-11%	-11%	-16%	-3%	-1	-33%[2.33 µM]
O=C(NC(=S)NNC(=O)c1cnccn1)c1ccc(F)cc1	-21%	15%	-17%	-3%	-1	40µM*
CCN(CC)c1nn2c(=O)c(C(=O)NCc3ccc(N(C)C)cc3)cnc2s1	-10%	.	-7%	4%	.	?
C=CCN(Cc1cccs1)C(=O)CN1CCN(S(=O)(=O)c2ccc3c(c2)OCCCO3)CC1	.	.	.	.	.	-12%[2.33 µM]
O=C(NN=C1C2CC3CC(C2)CC1C3)c1ccncc1	-4%	-15%	5%	-3%	0	-9%
O=[N+]([O-])c1ccc(CSc2nnc(Cc3ccccc3)o2)cc1	.	-1%	-16%	5%	1	45µM*
CC(C)c1ccc(CN2CCN(C(=O)CSc3nnnn3C3CC3)CC2)cc1	.	.	.	.	.	12%[12.7 µM]
Cc1csc(=Nc2ccccc2)n1C	0%	-8%	3%	8%	0	?
c1cncc(CSc2ccc(-c3ccc4c(c3)OCO4)nn2)c1	-18%	-14%	-11%	-5%	-3	50µM*
Cc1ccc(S(=O)(=O)Nc2nc(C)c(C)s2)cc1	.	-6%	.	.	2	22µM*
CCOc1cc(C2C(C(=O)OC)=C(C)NC3=C2C(=O)c2ccccc23)cc(Cl)c1O (centres undefined)	?	.	7.9µM*[quencher]	?	.	?
O=C(NC1CCCC1)c1c[nH]c2ccc(S(=O)(=O)Nc3cccc(C(F)(F)F)c3)cc2c1=O	11%	.	?	10µM*	.	-44%[59 µM]
CCOC(=O)Cc1csc(NC(=O)c2cc3c(s2)CCCC3)n1	?	-2%	?	0%	0	-19%
Cc1ccc(/C=C/C(=O)N2CCN(c3ccc(F)cc3)CC2)o1	-16%	-99%	-4%	1%	1	?
CC(C)(C)c1ccc(OC(=O)c2ccc(-n3cncn3)nc2)cc1	?	15%	-7%	-5%	0	?
O=C1CC(c2ccccc2)Cc2[nH]c(=O)c(-c3nc(-c4cccc(Cl)c4)cs3)cc21 (centres undefined)	-6%	.	-23%	-17%	.	17%[59 µM]
CCCOc1ccc(C(=O)NNC(=S)NC(=O)CC)cc1	?	-26%	-19%	?	-2	8.9µM*
O=C(CN1C(=O)C(=O)N(Cc2ccco2)C1=O)c1c[nH]c2ccccc12	-13%	?	?	1%	0	50µM*
O=C1/C(=C\c2ccc(O)cc2)SC(=S)N1/N=C/c1ccc(O)cc1	5µM*	0%	?	1%	4	.
